Laboratory results published in PubChem BioAssay AID2147 (National Center for Advancing Translational Sciences (NCATS), 2009).
“And” between values parts separate entries of the source, which are not always exact repeats. Equal entries are not always repeated. In all, about 230,000 compounds went through this assay and about 3,600 (1.6%) were called active. About 15% were inconclusive and are not listed. Only a selection was taken, and actives are over-represented in it overall. Values without a mark were called inactive. The call rests on the fitted dose curve; in most records, active means well fitted inhibition curve with a large enough effect (not every such curve was filed as active); inconclusive means small, poorly fitted or top-dose-only effect, or another doubt; inactive means no such curve, though single readings can be large or run the other way.

These molecules were tested against Lysine-specific demethylase 4E (Homo sapiens) (UniProt B2RXH2) (assay: qHTS Assay for Inhibitors of Human Jumonji Domain Containing 2E (JMJD2E)). Conditions: JMJD2E catalytic domain, FDH-coupled NADH fluorescence (FDH is formaldehyde dehydrogenase); series mostly up to 57.1 µM; activity change, negative = inhibition: at the top concentration.
Sequence of Lysine-specific demethylase 4E (Homo sapiens) (B2RXH2 1-337 limits assumed): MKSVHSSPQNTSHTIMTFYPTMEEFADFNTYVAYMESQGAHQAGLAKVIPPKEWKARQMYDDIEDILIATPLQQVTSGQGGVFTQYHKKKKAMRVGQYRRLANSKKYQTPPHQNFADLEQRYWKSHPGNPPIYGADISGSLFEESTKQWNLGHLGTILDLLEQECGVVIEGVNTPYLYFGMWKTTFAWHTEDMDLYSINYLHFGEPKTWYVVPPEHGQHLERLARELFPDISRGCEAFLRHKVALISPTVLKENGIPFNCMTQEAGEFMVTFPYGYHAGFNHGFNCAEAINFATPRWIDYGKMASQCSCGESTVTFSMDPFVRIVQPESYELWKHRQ
Further: nearly all actives have a fitted effect of over 50% in size.
Potency means the concentration at half of the fitted maximal effect.
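Wherever activity change, negative = inhibition is given: 0% = wells with enzyme and -100% = buffer wells without enzyme.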

SMILES	activity change, negative = inhibition [%]	Potency
COCc1c(C(=O)N/N=C/C2CC=CCC2)nnn1-c1nonc1N (stereo not drawn)	28.1	
O=c1[nH]c2cccnc2n1-c1ccc([N+](=O)[O-])cc1	-0.719	
COc1cccc(N2C(=O)CC(N3CCc4ccccc4C3)C2=O)c1 (stereo not drawn)	-5.44	
O=C1CCN(C(=S)NCCc2ccccc2)CC1	2.72	
CCCC(=O)N1c2ccc(-c3csc(N)n3)cc2CC1C (stereo not drawn)	-25.3	
Cc1ccc(S(=O)(=O)N(C)C)cc1NC(=O)c1n[nH]c(=O)c2ccccc12	-0.703	
COc1ccc(NS(=O)(=O)c2ccc(O)c(C(=O)OCC(=O)NC3CCCCC3)c2)cc1	-4.29	
Cc1ccc(OCc2n[nH]c(=S)n2-c2ccc(C)cc2)cc1	-3.16	
O=c1c2ccccc2nc(N/N=C/c2ccccc2)n1O	-8.4	
Cc1onc(C(=O)NN)c1-c1csc(COc2ccccc2)n1	33.8	
Cc1ccc(C(=O)NC(=S)NCCN2CCOCC2)cc1	6.9	
C[C@@H]1O[C@@H](OC[C@H]2O[C@@H](Oc3c(-c4cccc(O)c4O)oc4cc(O)cc(O)c4c3=O)[C@H](O)[C@@H](O)[C@@H]2O)[C@H](O)[C@H](O)[C@H]1O		7.08 µM (active)
CC(C)(C)C(=O)OCc1nc(-c2ccc(O)c(O)c2)cs1		12.6 µM (active)
Cc1ccc(C(=O)NCCNC(=O)c2ccccc2)cc1	-3.49	
COCc1ccc(C(=O)N2CCc3c([nH]c4ccccc34)C2c2ccccn2)s1 (stereo not drawn)	1.42	
Cc1nccn1CC(=O)N/N=C/c1ccc(O)c(O)c1		12.6 µM (active)
Cn1c(SCC(=O)N/N=C/c2ccc(O)c(O)c2)nc2ccccc21		25.1 µM (active)
CCN(CC(=O)NCCc1ccccc1)S(=O)(=O)c1ccccc1	-0.682	
Oc1cccc(C2c3[nH]c4ccccc4c3CCN2Cc2cnn(-c3ccccc3)c2)c1 (stereo not drawn)	-19	
CC1(OC(=O)C2CCCC2)C(=O)C=C2C=C(c3ccc(C#N)cc3)OC=C2C1=O (stereo not drawn)	-0.534	
CCN(CC)CCN1C(=O)C(=O)/C(=C(/O)c2ccc(OC)c(OC)c2)C1c1ccccn1 (stereo not drawn)		22.4 µM (active)
Nc1ccccc1SCc1cc([N+](=O)[O-])cc2c1OCOC2	-7.45	

SMILES	activity change, negative = inhibition [%]	Potency
COc1ccc(N(Cc2ccccc2)S(=O)(=O)c2cccc(C(=O)O)c2)cc1	-0.26	
CCC1=C(C(=O)OC)C(c2cc(OC)ccc2OC)C(C#N)=C(N)O1 (stereo not drawn)	-0.399	
CCc1ccc[n+](-c2nc([O-])sc2C=O)c1	1.47	
O=c1oc2c(CN3CCCCC3)c(O)ccc2c2c1CCCCC2		3.16 µM (active)
CC(C)(C)NCC(O)COc1cccc2[nH]c(=O)[nH]c12 (stereo not drawn)	0.739	
CCc1cccc2c(=O)c(C(=O)NCCCOC)c[nH]c12	-11.7	
CCCCCc1nnc(NC(=O)c2ccc(=O)n(C)n2)s1	3.42	
COc1ccc(N2C(=O)CC(Sc3n[nH]c(-c4ccc(C)cc4)n3)C2=O)cc1 (stereo not drawn)	-11.9	
O=C(O)Cc1csc(-c2cccc(Oc3ccccc3)c2)n1		inactive
CCc1c(C)[nH]c(=S)c(C#N)c1C		20 µM (active)
CSc1ccccc1NC(=O)CN(C)CC(=O)Nc1cccc(Br)c1	-20.7	
CCOc1ccccc1/C=c1\sc2nc(-c3ccco3)nn2c1=O	4.2	
O=[N+]([O-])c1ccc(C=Nc2ccc(Cl)cc2Cl)s1		22.4 µM (active)
Cc1cccc(N2C(=O)CC(SC(N)=Nc3ccccc3)C2=O)c1 (stereo not drawn)	7.82	
O=C(Nc1ccc(N2CCN(C(=O)c3ccccc3)CC2)c(Cl)c1)c1ncn[nH]1	-12.6	
Oc1[nH]c2ccc(Br)cc2c1N=Nc1nn[nH]n1	-5.01	
Cn1c(=O)c2c(-c3cccc(Br)c3)c(C#N)c(N)nc2n(C)c1=O	2.47	
NC(=O)COc1ccc(NC(=O)c2ccccc2-c2ccccc2)cc1	-9.16	
Cc1c(CCOC(=O)CC23CC4CC(CC(C)(C4)C2)C3)sc[n+]1Cc1ccc([N+](=O)[O-])cc1		10 µM (active)
O=c1c2ccccc2c(-c2ccccc2)nn1Cc1ccccc1	-8.38	
OCC1(Cc2ccccc2C(F)(F)F)CCN(Cc2ccncc2)CC1	-22.4	
C=CCc1ccc(OCC(O)CN2CCN(Cc3ccccc3)CC2)c(OC)c1 (stereo not drawn)	-5.88	

SMILES	activity change, negative = inhibition [%]	Potency
Oc1ccc(/C=N/Nc2nc(-c3ccccc3F)nc3ccccc23)c(O)c1	-27.2	
Cc1ccc(NC(=O)COc2ccc(-n3ccnc3)cc2)cc1Cl	1.53	
O=C(N/N=C/c1ccccc1O)/C(=C/c1ccccc1)CCO		20 µM (active)
CCC/C(C)=N\Nc1nc2c(c(=O)n(C)c(=O)n2C)n1C	-5.67	
Oc1ccc2ccccc2c1N=Nc1nccs1		28.2 µM (active)
CC(=O)Nc1ccc(/C=N/Nc2ccc(C(=O)c3c(C)cc4ccccn34)cc2[N+](=O)[O-])cc1	-6.21	
CN(C)c1cc(-c2ccc(F)cc2)oc(=O)c1Cl	1.02	
CCN(CC)CCNC(=O)c1sc2ncn(CC(=O)Nc3ccc(C)c(Cl)c3)c(=O)c2c1C	-11.2	
CCOc1cccc(/C=N/NC(=S)NCCN2CCOCC2)c1O		35.5 µM (active)
O=C(COC(=O)c1ccc(S(=O)(=O)Nc2ccccc2)cc1)NCC1CCCO1 (stereo not drawn)	3.36	
CCOC(=O)N1CCN(C(=O)c2cn(C)c3ccc(S(=O)(=O)N4CCCC4)cc3c2=O)CC1	-0.344	
COc1ccc(/C(O)=C2/C(=O)C(=O)N(CCCN(C)C)C2c2ccccc2)cc1OC (stereo not drawn)	-12.7	
COc1cccc(/C=N/NC(=O)c2[nH]nc3c2CCc2ccccc2-3)c1O	-6.09	
COc1ccc(CCNS(=O)(=O)c2cccc3cccnc23)cc1OC	8.86	
Oc1c(C=Nc2cccc3nsnc23)ccc2ccccc12	-9.64	
CC1CC(C)(C)n2c(O)c(N=NC(N)=S)c3cccc1c32 (stereo not drawn)	8.14	
Oc1ccc(CNc2ccccc2O)cc1		15.8 µM (active)
c1ccc(-n2cccc2)c(N2CCCCC2)c1	7.49	
CN(c1ccccn1)c1ncnc2[nH]ncc12	-4.74	
COc1ccccc1C(=O)CSc1cccc[n+]1[O-]	-5.39	
Brc1ccc(CSc2ccc(-c3ccco3)nn2)cc1		inactive
CC(=O)c1nnn(-c2ccc(Cl)cc2C#N)c1C	2	

SMILES	activity change, negative = inhibition [%]	Potency
NC(=O)c1ccc(NC(=O)COC(=O)c2c3c(nc4ccccc24)/C(=C\c2ccc4c(c2)OCO4)CCC3)cc1		3.16 µM (active)
CNCC(O)c1ccc(O)c(O)c1 (stereo not drawn)		20 µM (active) and 14.1 µM (active)
CC(C)C[C@@H](CC(=O)N[C@@H](CCC(=O)O)CC(=O)O)NC(=O)[C@@H]1CCCC[C@H]1NC(=O)C[C@@H](NC(=O)C[C@H](CO)NC(=O)[C@@H]1CCCC[C@H]1N)C(C)C	6.67	
Cc1ccc(/C=N/NC(=S)Nc2cccc(S(=O)(=O)N(C)C)c2)o1	2.81	
Cc1cc(OCCCCOc2ccc(C#N)cc2)ccc1[N+](=O)[O-]	-10.5	
CC(C)N1CCC(=NNc2ccc([N+](=O)[O-])cc2S(=O)(=O)N2CCOCC2)CC1	-24.1	
O=C(Nc1ccc(F)cc1)c1cc2c(s1)CCCC2	0.588	
CCN(CC)S(=O)(=O)c1ccc(N2CCOCC2)c(NC(=O)C2COc3ccccc3O2)c1 (stereo not drawn)	-5.42	
O=C(Nc1ccc(Cl)cc1)Nc1ccc(C(=O)N2CCOCC2)cc1	4.19	
S=c1nc2ccccc2c2nc(-c3cccnc3)[nH]n12	-7.81	
Cc1cc(C)cc(C(=O)NC2C(=O)N3C(C(=O)O)=C(CSc4nnc(C)s4)CSC23)c1 (stereo not drawn)	-12.1	
N#C/C(=C\c1ccc(O)c(O)c1)C(=O)NCc1ccccc1		15.8 µM (active) and 20 µM (active)
O=C(Nc1cccc(S(=O)(=O)NC2=NCCC2)c1)C1CCCCC1	3.5	
NCCCCCC(=O)N/N=C/c1ccc2nccnc2c1	-4.08	
COc1cccc([C@@H]2Oc3ccc(Br)cc3C(=O)[C@H]2OC(=O)NCCc2ccc(OC)c(OC)c2)c1		14.1 µM (active)
Cn1c(CO)cnc1SCc1ccccc1	-1.07	
O=C(CSc1nc2ccccc2o1)N/N=C/c1ccccc1C(=O)O	4.12	
c1ccc(-c2nnc(N3CCOCC3)c3ccccc23)cc1	-2.56	
CCCN(CCc1ccccc1)C1CCc2c(O)cccc2C1 (stereo not drawn)	1.38	
S=c1[nH]nc(Nc2ccccc2)s1		17.8 µM (active)
COc1ccc(C(C[N+](=O)[O-])n2nc(C)cc2C)cc1 (stereo not drawn)	-17.4	
Cc1c(CCO)sc[n+]1CC(=O)OC12CC3CC(CC(C3)C1)C2	2.74	

SMILES	activity change, negative = inhibition [%]	Potency
NC(=O)C1=C[C@H](c2csc3ccccc23)C[C@H](OCc2ccc(CO)cc2)O1	-6.28	
O=C(Cn1nnc(N2CCCCC2)n1)c1ccc(Cl)c(Cl)c1	1.01	
ON=C1/C(=N\O)CC2(C/C1=N/O)OCCO2		7.08 µM (active)
Cc1ccc(/C=N/NC(=O)C2=NNC(c3ccccc3)(c3ccccc3)C2)c(O)c1		10 µM (active)
O=C(NCCOCc1ccc(Cl)cc1)c1ncn[nH]1	3.54	
CCOC(=O)/C(C#N)=C/c1ccc(N2CCCCC2)cc1	-5.46	
CC(=O)c1ccc2c(c1)OCCOCCOc1ccc(C(C)=O)cc1OCCOCCO2	-0.13	
COc1cccc(/C=N/Nc2cc(C)nc(-c3ccccc3O)n2)c1O	-19.7	
Oc1c(Br)cccc1/C=N/Nc1c(F)c(F)c(F)c(F)c1F	0.236	
Cc1nc(N)sc1N=Nc1c(C)n(C)n(-c2ccccc2)c1=O	-9.39	
CCC(C)(C)NC(=O)C1c2ccccc2Oc2ccccc21	9.54	
COc1cc(/C=C2/C(=O)NN(c3ccc(F)cc3)C2=O)cc([N+](=O)[O-])c1O	-19.9	
Cc1ccc(NC(=S)NCCN2CCOCC2)cc1	-5.61	
CCCN1C(=O)C(Cc2nc3ccccc3c(=O)n2-c2ccccc2)c2cc(C)ccc21 (stereo not drawn)	-3.33	
O=C(CCCN1C(=O)/C(=C/c2ccco2)SC1=S)Nc1ccccc1	-7.15	
Cc1ccnc(NC(=O)CCC(=O)N(CC(=O)NCCc2ccccc2)Cc2cccs2)c1	4.44	
CCCCc1nc2ccccc2c(=O)n1NC(=O)c1c(O)c2cccc3c2n(c1=O)CC3	12.9	
CCCc1nc2ccccc2c(=O)n1/N=C/c1ccc(O)c(O)c1		12.6 µM (active)
CN1CCN(Cc2c(O)ccc3c2oc(=O)c2ccccc23)CC1	-8.15	
COc1c(O)cc2oc(-c3ccc(O)c(O)c3)cc(=O)c2c1O		10 µM (active)
